High-throughput results as filed in PubChem BioAssay.
MBNL1-CUG inh: MBNL1-poly(CUG) RNA binding inhibition; Q9NR56; TR-FRET MBNL1-His/biotin-(CUG)12 binding, 665/545 ratio; Potency, µM (top dose mostly 57.5 µM), most hits filed as inhibitors; 280,000 compounds, 0.036% hits; AID 2675; active means well fitted inhibition curve with a large enough effect in the signal ratio, with a control signal flat, not every such curve was filed as active; inconclusive means small, poorly fitted or top-dose-only effect, or effect the other way, or a change in a side signal; inactive means no such curve, though single readings can be large or run the other way; the % refers to the signal ratio
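Ratiometric TR-FRET (665 over 545 nm, excitation 340 nm) tracks disruption of MBNL1-His/biotin-(CUG)12 complex after 60 min at room temperature, with compounds at 92 nM to 58 uM final.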
CBFb RUNX1 block: blocks binding between human CBF-beta and RUNX1; Q01196+Q13951; AlphaScreen CBFb-His/RUNX1-biotin binding, biochemical; Potency, µM (titrated, usually from 59.8 µM), most hits filed as inhibitors; 230,000 tested, under 10 active; AID 1477
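Bead-based AlphaScreen assay; binding partners His-tagged CBF-beta and biotinylated RUNX1 at 30 nM each. Compound exposure 15 min after a 20-min protein preincubation; bead step 90 min; all steps at room temperature.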
RORgamma inh: ROR gamma (mouse) transcription inhibition. P51450. Drosophila S2 Gal4-RORgamma UAS-luciferase reporter, 20 h. Potency, µM (doses to about 53.6 µM), actives largely listed as inhibitors. 310,000 compounds, 5.4% hits. AID 2551; further: nearly all actives have a fitted effect of over 60% in size
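Using a luciferase readout, inhibitors were identified by reduced reporter activity in Drosophila cells coexpressing a copper-inducible Gal4–ROR gamma fusion and UAS-driven Photinus luciferase, incubated 20 hr after 700 uM copper sulfate.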
CtBP-E1A inh: inhibitors of CtBP/E1A interaction. AlphaScreen GST-E1A/His-CtBP binding, 1536-well; stronger effect = lower value. activity change, % (test concentration not listed). 340,000 compounds, 0.49% hits. AID 651724; in the data active means activity change below about -65%; inconclusive means mostly about -30% to -63%
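Homogeneous bead-based format: GST-tagged E1A captured on glutathione donor beads, His-tagged CtBP on nickel acceptor beads; compounds precede bead addition by 2 h at 37 °C.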
VP16 counter: Gal4-VP16 reporter inhibition counter-screen. Drosophila S2 Gal4-VP16 UAS-luciferase, luminescence, 20 h. Potency, µM (top dose mostly 53.6 µM), most hits filed as inhibitors. 310,000 compounds, 3.5% hits;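 further: Gal4-VP16 expression switched on by copper sulfate through the metallothionein promoter; nearly all actives have a fitted effect of over 50% in size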
Six1-Eya2 blk: inhibitors of human Six1/Eya2 interaction | 360,000 compounds, 0.56% hits | activity change, % (no concentration beside the values) | AID 651725 | AlphaScreen GST-Six1/His-Eya2 binding, biochemical; stronger effect = lower value; in the data active means activity change below about -65%; inconclusive means mostly about -30% to -63%
Target sequence (O00167 whole entry, looked up): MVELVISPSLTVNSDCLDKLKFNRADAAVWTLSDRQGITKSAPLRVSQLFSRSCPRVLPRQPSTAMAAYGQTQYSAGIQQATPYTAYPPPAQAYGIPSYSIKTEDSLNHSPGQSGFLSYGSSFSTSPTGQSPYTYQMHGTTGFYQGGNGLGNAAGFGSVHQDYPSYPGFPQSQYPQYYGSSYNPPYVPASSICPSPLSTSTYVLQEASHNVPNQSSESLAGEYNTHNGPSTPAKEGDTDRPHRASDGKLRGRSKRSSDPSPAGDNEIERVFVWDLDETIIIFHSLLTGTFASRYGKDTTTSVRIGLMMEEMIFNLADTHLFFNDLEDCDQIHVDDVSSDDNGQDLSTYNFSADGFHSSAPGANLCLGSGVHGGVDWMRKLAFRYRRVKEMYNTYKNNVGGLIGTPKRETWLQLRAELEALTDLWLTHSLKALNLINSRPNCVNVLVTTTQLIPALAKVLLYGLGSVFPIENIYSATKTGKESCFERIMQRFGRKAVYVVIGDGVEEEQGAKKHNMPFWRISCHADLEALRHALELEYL
Target sequence (Q15475 whole entry, looked up): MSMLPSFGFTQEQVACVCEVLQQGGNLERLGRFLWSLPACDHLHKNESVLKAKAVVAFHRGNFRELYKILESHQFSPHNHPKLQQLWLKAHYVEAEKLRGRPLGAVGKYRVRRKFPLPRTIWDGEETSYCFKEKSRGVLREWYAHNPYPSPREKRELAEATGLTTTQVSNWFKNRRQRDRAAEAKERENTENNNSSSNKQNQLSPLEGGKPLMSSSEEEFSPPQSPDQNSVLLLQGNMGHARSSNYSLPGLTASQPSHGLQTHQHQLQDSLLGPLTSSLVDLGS
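Six1/Eya2 binding was read as AlphaScreen signal after compounds were pinned into GST-Six1 plus His-tagged Eya2 (5X stock 250/500 nM) in pH 8.0 Tris/NaCl/TCEP buffer, beads added, then incubated 1 h, 37 C, dark.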
Hits are given with their value; n = inactive; u = inconclusive; x = no result given; ! = not active in a repeat; [ ] = another dose, or the depositor's remark. Most compounds without a hit are left out; they make up all but 5.5% or so of the library. Unless noted, the call rests on the fitted dose curve; in most records, active means well fitted curve in the direction sought with a large enough effect; inconclusive means small, poorly fitted or top-dose-only effect, or another doubt; inactive means no such curve, though single readings can be large; an effect the other way counts as inactive or inconclusive.

SMILES | MBNL1-CUG inh | CBFb RUNX1 block | RORgamma inh | CtBP-E1A inh | VP16 counter | Six1-Eya2 blk
COc1ccc(C(=O)N/C(=C\c2cn(C)c3ccccc23)C(=O)N2CCOCC2)cc1 | n | x | n | n | n | n
CCCCC(=O)Nc1nnc(C2=COCCO2)o1 | n | n | 12.6µM | n | n | n
Cc1cc(NC(=O)CCN2C(=O)/C(=C\c3ccccc3Cl)SC2=S)no1 | n | n | n | n | n | n
Cc1ccc(S(=O)(=O)N(C)c2ccc(C(=O)NC3CCCCC3)cc2)cc1 | x | x | x | n | x | n
CCOc1ccc(S(=O)(=O)Nc2ccc(O)c(Sc3ncn[nH]3)c2)cc1 | n | n | u | n | 3.55µM | n
Nc1nc2cc(S(=O)(=O)NC3=NCCCCC3)ccc2s1 | n | n | u | x | u | n
CC(C)OC(=O)c1sc2nc(-c3ccccc3)ccc2c1N | n | n | 7.1µM | n | u | n
CCc1ccc(C(O)c2ncc(-c3ccccc3OC)[nH]2)cc1 (centres undefined) | x | x | x | n | x | n
c1ccc(-c2ccc(-c3ccccn3)nn2)nc1 | n | n | 5.62µM | x | 8.91µM | x
CCOc1cc(/C=C2\SC(=N)N(c3nccs3)C2=O)ccc1OCCN1CCOCC1 | n[11.5 µM] | n | 0.56µM | u | 2.8µM | u
O=C(NC(=S)NCc1ccccc1)c1ccccc1Br | n | x | 8.9µM | n | 10µM | n
c1ccc2nc(SCc3cn4ccccc4n3)cnc2c1 | u | n | u | n | u | n
CC(C)CC(=O)NC(=S)Nc1nc(-c2ccc(Cl)cc2)cs1 | n | n | 8.9µM | x | u | n
Cc1ccc(-c2nc(N)s[n+]2-c2ccccc2)cc1 | x | n | n | n | n | n
Cc1ccc(NC(=O)CN2CCC(NC(=O)c3ccccc3F)CC2)cc1C | n | x | n | n | n | n
O=C(N/N=C\c1cccc(F)c1)c1ccc(-c2ccccc2)cc1 | n | x | n | n | n | n
CC(C)(C)c1ccc(-c2n[nH]c(=S)n2-c2ccccc2)cc1 | n | x | 3.2µM | n | 2.8µM | n
COc1ccccc1NC(=S)NC(C)C(c1cccs1)N1CCOCC1 (centres undefined) | n | n | 13µM | n | u | n
COc1ccc(O)c(/C=N/NC(=S)Nc2cccnc2)c1 | n | u | 6.3µM | x | n | -90
OC[C@@H]1[C@@H](c2ccc(F)cc2)C(c2ccc(F)cc2)=NN1c1ccccc1 | x | u | n | x | n | x
Oc1ccc(/C=N/n2c(COc3ccccc3)n[nH]c2=S)cc1O | n | x | n | n | n | n
S=c1[nH]nc(COc2ccc(Cl)cc2)n1-c1ccc(Cl)cc1 | n | x | 5.6µM | n | u | n
COc1ccc(C(=O)Nc2cc(C(C)=O)c(C)oc2=O)cc1 | u | n | 11µM | n | u | n
Cc1cc(C)nc(-n2nc(C)cc2Nc2ccccc2)n1 | n | n | 0.112µM | n | 0.224µM | u
CC1(C)CCC(=NNC(N)=S)CC1 | x | x | x | n | x | n
SMILES | MBNL1-CUG inh | CBFb RUNX1 block | RORgamma inh | CtBP-E1A inh | VP16 counter | Six1-Eya2 blk
CC(C)C[C@H](NC(=O)c1nc[nH]c1C(=O)N[C@@H](CCCCNC(=O)OC(C)(C)C)C(=O)OC(C)(C)C)C(=O)OC(C)(C)C | n | n | 5µM | n | 11µM | n
C[C@@H](C(=O)Nc1ccc2ccccc2c1)[C@@H]1C[C@@]1(C)[C@@H](NS(=O)(=O)c1ccc(-c2ccccc2)cc1)c1ccccc1 | x | n | n | x | n | x
CCCCN1CC(N2CCCCC2)CS1(=O)=O (centres undefined) | x | x | x | n | x | n
Clc1cccc(Nc2c3c(nc4ncnn24)CCC3)c1 | n | n | u | n | n[0.365 µM] | n
CC(C)(C)c1nnc(NC(=O)c2cc(-c3ccccc3)nc3ccccc23)s1 | n | n | 5.6µM | n | 10µM | n
OC(c1cccc(Cl)c1)c1nc(-c2cc3ccccc3o2)cs1 (centres undefined) | x | x | x | n | x | n
CC(=NNC(=S)Nc1ccccc1)c1ccccn1 | x | x | x | u | x | -89
Fc1cc(F)c2nc(Nc3nc4cc5c(cc4s3)OCO5)sc2c1 | n | u | 16µM | n | u | n
CCOC(=O)C1=CC[C@H]2c3c(c4ccc(OC)cc4n3C)C(=O)C1N2S(=O)(=O)c1ccc(C)cc1 | x | x | x | n | x | n
O=C(NC(=S)Nc1ccccc1F)C1CCCCC1 | n | x | 8.9µM | x | 7.9µM | x
O=C(CCN1C(=O)c2ccccc2C1=O)Nc1cccc(O)c1 | n | x | n | n | n | n
C/C(=N\NC(=S)NC1CCCCC1)c1cccs1 | n | n | u | n | 0.794µM | u
COc1ccc([C@H]2C[C@H](O)[C@@H](n3cc(C4CC4)nn3)CN2C(=O)c2cccs2)cc1 | x | x | x | n | x | n
O=[N+]([O-])c1ccc(/C=C/c2ccc3cccc([N+](=O)[O-])c3n2)cc1 | x | n | u | n | n | n
CN(C)c1ncnc2c1C(c1ccccc1)C(C)(C)O2 (centres undefined) | x | x | x | n | x | n
Cc1cc(C(=O)NC2CCCc3c2cnn3-c2cccc(C)c2C)no1 (centres undefined) | n | x | u | n | u | n
CC(C)n1c(SCC(=O)Nc2ccc(N3CCOCC3)cc2)nnc1-c1ccco1 | n | x | n | n | n | n
CN1CCN(C(=O)CCN2C(=O)/C(=C/c3ccccc3Cl)SC2=S)CC1 | u | n | 18µM | n | n | n
COc1ccc(Nc2cc(=O)n(C3CCCCC3)c(=O)[nH]2)c(OC)c1 | n | n | n | n | n | n
COc1ccc(O)c(-c2cc(-c3cccs3)[nH]n2)c1 | n | n | 4µM | n | u | n
CSc1nnc2c(n1)OC(C)=Nc1ccccc1-2 | u | n | n | n | n | -66
COc1ccc(C(=O)Oc2cccc(/C=N/NC(N)=S)c2)cc1 | x | n | 16µM | n | 10µM | n
CC(=O)c1cc(NC(=O)c2cccc(C(F)(F)F)c2)c(=O)oc1/C=C/N(C)C | n | n | n | n | n | n
COc1ccc(Oc2ncc3ncc(=O)n(C[C@H]4CCCO4)c3n2)cc1 | x | x | n | x | n | x
O=C(Nc1cccc(F)c1)N1CC[C@@]2(CCCN(C(=O)c3csnn3)C2)C1 | x | x | n | x | n | x
SMILES | MBNL1-CUG inh | CBFb RUNX1 block | RORgamma inh | CtBP-E1A inh | VP16 counter | Six1-Eya2 blk
CCOC(=O)c1cnc2ccc(OC)cc2c1NCc1ccccc1 | n | n | u | n | u | n
COc1ccccc1Nc1nc(C)cs1 | n | n | 11µM! | n | u | n
COc1cccc(/C=N/NC(=S)Nc2cccnc2)c1 | n | n | 2.5µM | n | 3.2µM | n
C#CC(=O)N(c1cccc(OC)c1)C(C(=O)NC1CCCC1)c1cccs1 (centres undefined) | n | n | 1.58µM | n | 5.01µM | n
Cc1ccc(O)c(CNc2cccc3cccnc23)c1 | n | n | n | u | n | n
Cc1cccc(NC(=S)NNC(=O)CCn2cc(C)cn2)c1 | n | n | 0.112µM | n | 1µM | n
NS(=O)(=O)c1ccc(N=Nc2ccc(O)c3ncccc23)cc1 | u | x | n | x | u | -97
CCc1nc2ccc(C(=O)N(C)CCN(C)C)cn2c1N(C)Cc1cc2ccccc2s1 | x | x | x | n | x | n
COc1ccc2cc(CCOC3CCCCO3)ncc2c1 (centres undefined) | x | x | x | x | x | n
COc1ccc(CC(=O)OCC(=O)Nc2ccc3[nH]c(=O)[nH]c3c2)cc1OC | x | x | x | n | x | n
